Assay [1] can be described thus: NCI Yeast Anticancer Drug Screen. Data for the rad50 strain (AID 155).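 Also: 0% = growth of vehicle-only cultures of the same strain.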 To be noted: S. cerevisiae rad50 strain growth inhibition, hits give high values; at 50.0 µM unless noted. In a few lines:
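Cells are treated with compound, grown, and their growth is then scored against vehicle-only cultures of the same repair-deficient yeast strain.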

The nature of assay [2]: NCI Yeast Anticancer Drug Screen. Data for the mec2-1 strain (AID 157). The note with it: S. cerevisiae mec2-1 strain, hits give high values; at 50.0 µM unless noted. Put shortly: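 Yeast mec2-1 mutant treated with compound. Readout: growth inhibition vs vehicle controls.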
Assay [3] can be described thus: NCI Yeast Anticancer Drug Screen. Data for the sgs1 mgt1 strain (AID 161).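 Also: 0% = growth of cultures given vehicle only.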 The note with it: S. cerevisiae sgs1 mgt1 strain, hits give high values; at 50.0 µM unless noted. In a few lines: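 Read-out: growth inhibition vs vehicle controls. Cells: mutant yeast strain deficient in DNA damage repair.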
Assay [4] in a line: NCI Yeast Anticancer Drug Screen. Data for the cln2 rad14 strain (AID 165).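 Also: 0% = growth equal to vehicle treated cultures.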 The note with it: S. cerevisiae cln2 rad14 strain, hits give high values; at 50.0 µM unless noted. Put shortly: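 cln2 rad14 yeast strain; compound exposure; growth inhibition read vs vehicle controls.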
Assay [5] can be described thus: NCI Yeast Anticancer Drug Screen. Data for the bub3 strain (AID 167). To be noted: S. cerevisiae bub3 mutant strain, hits give high values; at 50.0 µM unless noted. In a few lines: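 Part of a panel of yeast mutants defective in DNA damage repair or cell cycle regulation. Each strain is grown with compound, and inhibition is calculated relative to solvent-treated cultures.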

Assay [6] in a line: NCI Yeast Anticancer Drug Screen. Data for the mlh1 rad18 strain (AID 175). The note with it: S. cerevisiae mlh1 rad18 strain growth inhibition, hits give high values; at 50.0 µM unless noted. Put shortly: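 Yeast w/ defined DNA-repair lesions; compound exposure; growth vs vehicle controls → % inhibition.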

This is part of a sample that, as a whole, favours compounds with a hit. Of some 79,000 tested, about 15% had one in any assay. Values without a mark were called inactive. The source made the active and inactive calls. Rule as the data show it: active = growth inhibition above about 70%; inactive = the rest.

Turning to `CCCCCC[P+](c1ccccc1)(c1ccccc1)c1ccccc1`, the growth inhibition in assay [1] was 97.7% (active); in assay [2], 98.4% (active); in assay [3], 98% (active); in assay [4], 95% (active); in assay [5] it was 96.1% (active); in assay [6], 97.8% (active).

With `CC(=O)Sc1ccc2c(c1)-c1ccccc1C2=O`, the growth inhibition was 28.6% in assay [1]; 27.2% in assay [2]; 22.4% in assay [3]; 8.25% in assay [4]; 39.6% in assay [5]; 16.9% in assay [6].

Take `CC(C)c1ccccc1O`: the growth inhibition is 34.9% in assay [1]; 30.7% in assay [2]; 9.95% in assay [3]; 8.8% in assay [4]; 0.45% in assay [5]; 22.4% in assay [6].

With `CC(C)(C)NCCS`, the growth inhibition in assay [1] is -17.1%; in assay [2] it was -34.9%; in assay [3], -32.4%; in assay [4], 2.95%; in assay [5], -19.9%; in assay [6] it was -12.8%.

`Nc1ccccc1[N+](=O)[O-]`: the growth inhibition in assay [1] was -14.4%; in assay [2] it was -3.45%; in assay [3], -14.7%; in assay [4] it was -15.7%; in assay [5], 1.5%; in assay [6], -1.55%.

For `O=C(O)/C=C\C(=O)NNC(=O)/C=C\C(=O)O`, the growth inhibition was 5.55% in assay [1]; -2.8% in assay [2]; -5.05% in assay [3]; -18.9% in assay [4]; 5.45% in assay [5]; -24.4% in assay [6].

Regarding `CCCCN(CCCC)CC(C(=O)Nc1ccc([N+](=O)[O-])cc1[N+](=O)[O-])/C(C)=N\NC(=O)c1ccncc1` (centres undefined), the growth inhibition in assay [1] is 22.7%; in assay [2], -3.65%; in assay [3] it was 11.8%; in assay [4] it was -65.1%; in assay [5], 2.55%; in assay [6] it was 18.1%.

Take `CC(C(C#N)C(N)=O)C(C#N)C(N)=O` (centres undefined): the growth inhibition in assay [1] is 10.2%; in assay [2], 12.4%; in assay [3] it was 5.5%; in assay [4] it was -4.4%; in assay [5], -23.9%; in assay [6], 14.7%.

Turning to `CN(C)C(n1cc2c(c1)-c1ccc(Cl)cc1C(c1ccccc1F)=NC2)n1cc2c(c1)-c1ccc(Cl)cc1C(c1ccccc1F)=NC2`, the growth inhibition is 11.8% in assay [1]; -8.8% in assay [2]; 1% in assay [3]; 7.8% in assay [4]; -7.55% in assay [5]; -22.9% in assay [6].

In the case of `COC(=O)CCC(=O)Nc1cc(C)ccc1C`, the growth inhibition in assay [1] was -6.3%; in assay [2] it was -19.9%; in assay [3], -7.6%; in assay [4], 4.5%; in assay [5], -2.25%; in assay [6], -12.2%.

For the compound `O=C1C=C(C2=CC(=O)c3cccc(O)c3C2=O)C(=O)c2c(O)cccc21`, the growth inhibition is -32.5% in assay [1]; -13% in assay [2]; -9.9% in assay [3]; -46% in assay [4]; -8.5% in assay [5]; -4.7% in assay [6].

For `CC1(O)CC(=O)c2c(cc3ccc(-c4c5c(c(O)c6c(O)cccc46)C(=O)CC(C)(O)C5)c(O)c3c2O)C1` (centres undefined), the growth inhibition in assay [1] is 54.1%; in assay [2], 48.1%; in assay [3] it was 35.5%; in assay [4], 23.8%; in assay [5], 19.7%; in assay [6], 9.95%.

Turning to `C=C1CC2CC[C@@]34C[C@@H]5O[C@@H]6C(O[C@H]7CC[C@H](CC(=O)OC8[C@@H](C)C9OC%10C[C@]%11(C[C@@H]%12O[C@@]%13(C[C@@H](C)[C@@H]%12O%11)C[C@H](C)[C@@H]%11OC%12CC(C(O)CO)OC%12C[C@@H]%11O%13)OC%10CC9O[C@H]8C[C@H]8O[C@@H](CC[C@@H]1O2)C[C@@H](C)C8=C)O[C@@H]7[C@@H]6O3)C5O4` (some centres undefined), the growth inhibition in assay [1] is 79.8% (active); in assay [2], 74.6% (active); in assay [3], 76.5% (active); in assay [4] it was 69.8%; in assay [5] it was 83.2% (active); in assay [6], 78.5% (active).

As for `O=C(O)c1ccc(P(=O)(O)O)cc1[N+](=O)[O-]`, the growth inhibition in assay [1] was 26.4%; in assay [2], 9.65%; in assay [3] it was -9.45%; in assay [4], 1.75%; in assay [5] it was 4.25%; in assay [6], -7%.

Consider `C=C1C(=O)O[C@@H]2C[C@@H](C)[C@@H]3C=CC(=O)[C@@]3(C)[C@@H](OC(=O)CCCC(=O)O[C@H]3[C@@H]4C(=C)C(=O)O[C@@H]4C[C@@H](C)[C@@H]4C=CC(=O)[C@]43C)[C@H]12`, for which the growth inhibition is 50.1% in assay [1]; 49% in assay [2]; 57.6% in assay [3]; 31.1% in assay [4]; 58% in assay [5]; 34.9% in assay [6].

As for `c1ccc2c(CC3NCCN3)cccc2c1`, the growth inhibition in assay [1] was -11.3%; in assay [2] it was -32.2%; in assay [3] it was -55.2%; in assay [4] it was 10.8%; in assay [5] it was -1.4%; in assay [6] it was -13%.

In the case of `O=c1oc2ccccc2cc1-c1nc2ccccc2c(=O)[nH]1`, the growth inhibition was 17.8% in assay [1]; 8.1% in assay [2]; -20.9% in assay [3]; 13.7% in assay [4]; -4.9% in assay [5]; -50.9% in assay [6].

On to `Cc1cnc2ccccc2n1` (tested in a mixture with another compound), for which the growth inhibition was -1.5% in assay [1]; 4.35% in assay [2]; -5.25% in assay [3]; 8% in assay [4]; -2.1% in assay [5]; 24.8% in assay [6].

Consider `CCOC(=O)NC(=S)c1ccc[nH]1`, for which the growth inhibition in assay [1] is -10.7%; in assay [2], -42.2%; in assay [3], 0.2%; in assay [4], 4.6%; in assay [5] it was -36.8%; in assay [6] it was -20.2%.

(Values after PubChem BioAssay (NCI).)
